Bioassay records from PubChem BioAssay.
An excerpt weighted towards active compounds, which were near 3% of everything screened.
Glioma ERSR ind: inducers of ER stress response in human glioma cells. Potency, µM, for inactives: at the top dose activation, most hits filed as activators. U87-MG GRP78 promoter luciferase reporter, 16 h. 420,000 compounds, 0.02% hits; further: potency means the concentration at half of the fitted maximal effect; series mostly up to about 76 µM; % of control where 0% means no effect; nearly all actives have a fitted effect of over 35% in size
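Stably transfected U87-MG glioma cells carrying a GRP78-based luciferase sensor; 16 h compound incubation. Luminescence end-point read 10 min after Bright-Glo addition at room temperature.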
D3 antag: antagonists of human D3 dopamine receptor; D3R cells, DiscoveRx beta-arrestin luminescence, antagonist mode; hits give low values; max response, negative = inhibition, %; 360,000 compounds, 2.5% hits; in the data active means max response below about -50%; inconclusive means no clear call, values can overlap the other calls; further: on the % scale 0 is the no-effect control and ±100 the full control effect
Target sequence (P35462 whole entry, looked up): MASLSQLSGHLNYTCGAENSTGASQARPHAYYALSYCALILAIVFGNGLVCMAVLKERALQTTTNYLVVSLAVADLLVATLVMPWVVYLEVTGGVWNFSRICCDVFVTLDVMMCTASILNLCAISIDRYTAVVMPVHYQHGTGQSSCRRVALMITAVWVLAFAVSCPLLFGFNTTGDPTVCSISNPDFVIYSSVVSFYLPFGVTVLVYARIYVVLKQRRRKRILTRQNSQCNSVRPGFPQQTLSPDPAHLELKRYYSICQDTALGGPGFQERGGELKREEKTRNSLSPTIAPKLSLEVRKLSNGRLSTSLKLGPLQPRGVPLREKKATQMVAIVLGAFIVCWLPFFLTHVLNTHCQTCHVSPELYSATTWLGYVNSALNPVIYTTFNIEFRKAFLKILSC
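Cells plated overnight at 1500 cells/well, then exposed to library compounds with dopamine controls for 90 minutes at 37 degrees C. DiscoveRx reagent added for 30–60 minutes at room temperature; luminescence read, quantitative HTS format.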
Nrf2 activator: activates Nrf2 signaling; 410,000 compounds, 0.31% hits; AID 624171; AREc32 ARE-luciferase reporter (MCF7-derived line), luminescence, 24 h; Potency, µM (doses to about 46.1 µM), without a hit: top-dose activation, hits mostly activators; further: potency means the concentration at half of the fitted maximal effect; % of control where 0% means no effect; nearly all actives have a fitted effect of over 65% in size
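Luminescent ARE reporter assay in AREc32_Fluc cells: overnight plating at 37 deg C, 24 hr compound incubation, Steady-Glo added, 30 min RT before reading.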
D3 ag: activates the human D3 dopamine receptor; P35462; max activation, %; AID 652048; 410,000 compounds, 0.58% hits; D3R DiscoveRx beta-arrestin cells, luminescence, 90 min; in the data active means max activation above about 30%; further: 0% is about no effect
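Agonist mode: compounds and dopamine controls were applied to plated cells for 90 min at 37 degrees C after an overnight attachment at 1500 cells/well. Luminescent read-out followed 30 - 60 minutes at room temperature with DiscoveRx detection reagent.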
* hit, by the source's call; ? = inconclusive; nt = no result given. Unless noted, the call rests on the fitted dose curve; in most records, active means well fitted curve in the direction sought with a large enough effect; inconclusive means small, poorly fitted or top-dose-only effect, or another doubt; inactive means no such curve, though single readings can be large; an effect the other way counts as inactive or inconclusive.

SMILES	Glioma ERSR ind	D3 antag	Nrf2 activator	D3 ag
CCCN1C2CCCC1CC(NC(=O)c1ccc(C(C)(C)C)cc1)C2 (configuration not stated)	-3.1%	-18.7	-0.7%	-9.2
COc1cccc(C(=O)N2CCC(N3CCN(Cc4ccc(F)cc4)C(=O)C3=O)CC2)c1	-4.5%	nt	0.7%	8.4
C(=C\c1ccccc1)/CN1CCN(C(c2nnnn2-c2ccc3c(c2)OCCO3)C2CC2)CC1 (configuration not stated)	-7.7%	?	2.6%	40.9*
O=C(CSc1nnc(-c2ccco2)n1CC1CCCO1)c1ccc(F)cc1 (configuration not stated)	-5.1%	-67.4*	0.3%	6.0
CCCCC(c1nnnn1CCOC)N1CCN(Cc2ccccc2)CC1 (configuration not stated)	-4.2%	-80.4*	-0.1%	-1.3
COc1cccc(/C=C/c2ccc3cccc(O)c3n2)c1	-6.3%	-56.0*	?	-21.2
C(=N\Nc1nc(N2CCCCCC2)nc(N2CCCCCC2)n1)/c1ccccc1	0.0%	87.2	-1.0%	5.4
Cc1ccc(/C=C2/SC(=S)N(CCCC(=O)Nc3cc([N+](=O)[O-])ccc3O)C2=O)cc1	-11.4%	4.7	-2.8%	11.0
COc1ccc(CN2CCC3(CC2)c2ccccc2[C@@H](NC(=O)c2ccccc2)[C@@H]3O)cc1O	0.2%	nt	nt	nt
OC(C[n+]1cccc(Br)c1)c1ccccc1 (configuration not stated)	-4.5%	nt	nt	nt
CC1CCCN(S(=O)(=O)c2cccc(C(=O)NCc3ccco3)c2)C1 (configuration not stated)	-4.0%	?	5.4%	5.9
O=C(NCCC1CCCC1)c1cccs1	9.5%	5.7	2.5%	1.7
CC1CCN(Cc2cc(=O)oc3cc4c(cc23)CCCC4)CC1	-2.8%	-98.4*	-0.5%	-17.7
Cc1ccc(CN2CCC(c3nc4ccc(Cl)cc4[nH]3)CC2)cc1	-1.4%	-93.1*	9.2%	-36.7
CC(CN1CCCC1)OC(=O)c1ccc(Cl)cc1 (configuration not stated)	-3.6%	-53.8*	-0.4%	-24.8
Cn1c(CN2CCN(CCO)CC2)c(C#N)c2ccccc21	-4.8%	2.8	0.3%	-0.1
COc1ccc(-c2c(C(=O)c3ccccc3)[nH]c(N)c2C(=O)c2ccccc2)cc1OC	nt	-66.7*	-0.1%	-10.1
Cc1ccccc1-c1nc(S(=O)(=O)c2ccccc2)c(NCCN2CCOCC2)o1	2.4%	-26.6	0.3%	-17.1
C(=N\Nc1nc2ccccc2[nH]1)/c1ccccn1	-14.0%	-28.1	-4.3%	-3.8
Cc1cccc(C)c1NC(=O)Cn1c(=O)n(Cc2ccccc2)c(=O)c2c(C)c(C(=O)N(C)C)sc21	-0.1%	nt	0.0%	-3.4
CCOC(=O)N1CCC(NCCNC(=O)c2ccccc2Cl)CC1	-4.3%	?	-0.2%	-2.0
Oc1ccccc1/C=N/Nc1ccnc(SCc2ccccc2)n1	-0.7%	-69.4*	6.2%	-17.5
Cc1ccc(S(=O)(=O)N2CCC(C(=O)N[C@@H](Cc3ccccc3)C(=O)O)CC2)cc1	-1.1%	-8.7	-0.2%	37.1*
Cc1cc2c(c(C)c1Cl)C(c1ccc3c(c1)OCO3)CC(c1ccccc1)O2 (configuration not stated)	-4.9%	nt	nt	nt
O=C(CCCCCN1C(=O)CCC1=O)Nc1ncn[nH]1	0.2%	-53.3*	0.1%	1.0
SMILES	Glioma ERSR ind	D3 antag	Nrf2 activator	D3 ag
Nc1nonc1-n1nnc(C(=O)N/N=C/c2cccc(Cl)c2)c1CSc1ccccc1	-3.7%	11.9	-0.5%	38.8*
O=C(NCC1CCCO1)c1cccc2c1C(=O)c1ccc(N3CCC(Cc4ccccc4)CC3)cc1S2(=O)=O (configuration not stated)	-5.7%	133.8	-1.7%	49.7*
CCC(=O)N1c2ccccc2CC1C(=O)NCCN1CCN(c2ccccc2F)CC1 (configuration not stated)	-2.6%	nt	-1.0%	-24.5
CCCCCC[C@@H](CCC)C(=O)O	0.5%	nt	nt	2.3
O=c1cc(CSc2ccc(Cl)cc2)nc(-c2ccccc2)[nH]1	-0.5%	-16.9	0.3%	-4.8
Oc1ccccc1N=Cc1sc2ccccc2c1Cl	0.3%	-23.5	11.2µM*	-2.0
CC(=O)Nc1ccc(Nc2ccc3nonc3c2[N+](=O)[O-])cc1	2.9%	-25.2	0.3%	-7.6
Cc1cc2c(cc1C)N[C@]1(C[C@H]3CCC(=O)N4CC[C@@H](C1)[C@@H]34)C(=Nc1ccccc1C)N2	0.5%	nt	nt	nt
COc1ccccc1/C=C/CN1CCC(Oc2ccc(C(=O)N3CCCC3)cc2)CC1	2.0%	-68.2*	-0.2%	-12.6
COc1ccc(OC)c(CNC(=O)CSc2c3c(nc4cc(Cl)ccc24)CCCC3)c1	-9.7%	nt	?	2.2
COCCC1CCCCN1Cc1nc(N2CCCC2)c2cc(OC)c(OC)cc2n1 (configuration not stated)	-1.5%	nt	nt	nt
O=C(Nc1nc2ccc(Br)cc2s1)c1ccco1	-6.6%	-10.3	7.94µM*	-1.6
C=C1C(=O)[C@]23C[C@H]1CCC2[C@@]1(C)C(C[C@@H]3O)[C@](C)(C(=O)OC)CC[C@@H]1O (some centres not stated)	-12.2%	-66.6*	?	-12.5
Brc1cc2c(cc1CN1CCc3ccccc3C1)OCO2	0.2%	-19.3	0.5%	-1.8
